What all share (test): NCI-60 one-dose screen, 48 h (100 = growth as untreated, 0 = no growth, -100 = all killed)
One experiment relates to NCI-H23 lung. As to conditions: 10 µM unless noted.
The next experiment relates to NCI-H226 lung. The settings on record: 10 µM unless noted.
For another experiment, the system named is NCI-H322M lung. The settings on record: 10 µM unless noted.
Another experiment relates to HOP-62 NSCLC. As to conditions: 10 µM unless noted.
Another experiment relates to NCI-H460 lung. The settings on record: 10 µM unless noted.
Another experiment deals with HOP-92 NSCLC. The settings on record: 10 µM unless noted.
A further experiment deals with NCI-H522 lung. As to conditions: 10 µM unless noted.
For a further experiment, the system named is A549/ATCC NSCLC. As to conditions: 10 µM unless noted.
The subject of a further experiment is 786-0 renal. As to conditions: 10 µM unless noted.
The subject of a further experiment is COLO 205 colon. The settings on record: 10 µM unless noted.
The subject of the next experiment is DU-145 prostate. The settings on record: 10 µM unless noted.
The test system of a further experiment is K-562 leukemia. As to conditions: 10 µM unless noted.
Another experiment relates to MALME-3M melanoma. The settings on record: 10 µM unless noted.
A further experiment has as its system MDA-MB-231 breast. The settings on record: 10 µM unless noted.
For another experiment, the system named is RXF 393 renal. As to conditions: 10 µM unless noted.
The next experiment has as its system SF-268 CNS. The settings on record: 10 µM unless noted.
In a further experiment the test system is SF-295 CNS. As to conditions: 10 µM unless noted.
The next experiment deals with SF-539 CNS. As to conditions: 10 µM unless noted.
The subject of a further experiment is UACC-257 melanoma. As to conditions: 10 µM.
The next experiment has as its system M14 melanoma. As to conditions: 10 µM unless noted.

Compounds without any hit were thinned out: in the full panel of roughly 83,000, 20% have a hit.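 A percent growth of 40 corresponds to 60% growth inhibition; 0 means no net growth; -100 means all cells died. Active threshold: below 10.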 Values without a mark were called inactive. Calls of active or inactive are those of the source.

In the case of `O=C(CCCCCCN1CC(=O)N2[C@@H](c3cccc(Cl)c3)c3[nH]c4ccccc4c3C[C@H]2C1=O)NO`, the growth with NCI-H23 lung is 71.3%; with NCI-H226 lung, 102%; in the experiment with NCI-H322M lung, 66.4%; in the experiment with HOP-62 NSCLC, 51.9%; with NCI-H460 lung, 43.1%; in the experiment with HOP-92 NSCLC, 44.5%. Also, the growth with NCI-H522 lung was 19.2%; with A549/ATCC NSCLC it was 79.6%; in the experiment on 786-0 renal, 79%; in the experiment on COLO 205 colon, 36.9%; with DU-145 prostate, 46.3%; in the experiment on K-562 leukemia it was 24%. The growth in the experiment with MALME-3M melanoma was 29.1%; in the experiment with MDA-MB-231 breast, 39.5%; with RXF 393 renal, 9.1% (active); in the experiment with SF-268 CNS it was 64.4%; in the experiment on SF-295 CNS it was 52%; in the experiment on SF-539 CNS, 50.6%. Besides, the values for the growth in the experiment with UACC-257 melanoma and in the experiment with M14 melanoma were 44% and 45.6%, respectively.
In the case of `C=C(C)[C@@H]1CC[C@]2(C(=O)ON)CC[C@]3(C)[C@H](CC[C@@H]4[C@@]5(C)C/C(=C/c6ccc(Br)cc6)C(=O)C(C)(C)[C@@H]5CC[C@]43C)[C@@H]12`, the growth in the experiment with NCI-H23 lung was 78.4%; in the experiment with NCI-H226 lung, 72.6%; in the experiment with NCI-H322M lung, 85.1%; in the experiment with HOP-62 NSCLC it was 85.9%; with NCI-H460 lung it was 71%; with HOP-92 NSCLC, 73.6%. The growth in the experiment on NCI-H522 lung was 66.8%; with A549/ATCC NSCLC, 54.8%; in the experiment with 786-0 renal, 84.8%; with COLO 205 colon it was 88%; in the experiment with DU-145 prostate, 79.2%; with K-562 leukemia, 46.3%. Besides, the growth with MALME-3M melanoma is 83.2%; in the experiment on MDA-MB-231 breast, 80.6%; in the experiment with RXF 393 renal it was 78.4%; in the experiment on SF-268 CNS, 81.1%; in the experiment on SF-295 CNS it was 74.9%; in the experiment with SF-539 CNS it was 75.9%. The growth in the experiment with UACC-257 melanoma was 81.1%; with M14 melanoma, 76%.
Turning to `O=C(NNc1nc2cc(F)c(F)cc2n2cccc12)c1cccnn1`, the growth was 25.9% in the experiment with NCI-H23 lung; 4.29% (active) in the experiment on NCI-H226 lung; 26.2% with NCI-H322M lung; 20.2% with HOP-62 NSCLC; 8.06% (active) in the experiment on NCI-H460 lung; 75.4% with HOP-92 NSCLC. The growth in the experiment on NCI-H522 lung was -8.32% (active); with A549/ATCC NSCLC, 14.1%; with 786-0 renal, 19.2%; in the experiment with COLO 205 colon, 9.86% (active); with DU-145 prostate, 24.3%; with K-562 leukemia, 13.3%. Also, the growth with MALME-3M melanoma was 17.8%; in the experiment on MDA-MB-231 breast it was 32.4%; in the experiment on RXF 393 renal it was 40.1%; in the experiment with SF-268 CNS, 14%; in the experiment on SF-295 CNS, 8.56% (active); with SF-539 CNS it was 0.368% (active). Also, the values for the growth in the experiment on UACC-257 melanoma and with M14 melanoma were 5.44% (active) and 11.2%, respectively.
In the case of `CCn1c2ccc(/C=N/NS(=O)(=O)CCN(C)C)cc2c2cc(/C=N/NS(=O)(=O)CCN(C)C)ccc21`, the growth with NCI-H23 lung is 97.4%; in the experiment with NCI-H226 lung, 96.5%; with NCI-H322M lung, 85.7%; in the experiment with HOP-62 NSCLC, 82.7%; in the experiment with NCI-H460 lung, 101%; in the experiment with HOP-92 NSCLC it was 92.2%. Besides, the growth was 86.6% in the experiment on NCI-H522 lung; 101% in the experiment with A549/ATCC NSCLC; 92% in the experiment on 786-0 renal; 115% in the experiment on COLO 205 colon; 105% in the experiment with DU-145 prostate; 94.1% in the experiment with K-562 leukemia. The growth in the experiment on MALME-3M melanoma was 85.3%; with MDA-MB-231 breast, 89.7%; in the experiment on RXF 393 renal it was 96.6%; with SF-268 CNS, 90.2%; with SF-295 CNS, 103%; in the experiment with SF-539 CNS, 90.5%. Also, the growth in the experiment with UACC-257 melanoma was 103%; in the experiment with M14 melanoma, 104%.
`O=C(CCCCCCN1CC(=O)N2[C@@H](c3ccccc3)c3[nH]c4ccccc4c3C[C@H]2C1=O)NO`: the growth in the experiment on NCI-H23 lung is 70.9%; in the experiment on NCI-H226 lung, 105%; in the experiment with NCI-H322M lung, 72.4%; in the experiment with HOP-62 NSCLC, 58.5%; with NCI-H460 lung it was 54.2%; in the experiment on HOP-92 NSCLC, 57.9%. The growth in the experiment on NCI-H522 lung was 35%; in the experiment on A549/ATCC NSCLC, 95.9%; with 786-0 renal, 93.3%; with COLO 205 colon, 58.8%; in the experiment with DU-145 prostate, 58.3%; in the experiment with K-562 leukemia, 26.3%. Further, the growth was 21.8% in the experiment with MALME-3M melanoma; 70.1% with MDA-MB-231 breast; 76.6% in the experiment on RXF 393 renal; 82.1% in the experiment with SF-268 CNS; 57.4% with SF-295 CNS; 62.5% with SF-539 CNS. Besides, the growth in the experiment on UACC-257 melanoma was 45.7%; in the experiment on M14 melanoma it was 49.9%.
Regarding `C#CCOc1ccc(C(Nc2ccc(OC)cc2)c2nnnn2C2CCCCC2)cc1` (stereo not given), the growth is 99.8% with NCI-H23 lung; 101% with NCI-H226 lung; 97.3% with NCI-H322M lung; 98.9% with HOP-62 NSCLC; 103% in the experiment with NCI-H460 lung; 93.9% in the experiment with HOP-92 NSCLC. The growth with NCI-H522 lung is 89.3%; in the experiment on A549/ATCC NSCLC, 92.2%; in the experiment with 786-0 renal, 95.5%; in the experiment on COLO 205 colon, 106%; in the experiment with DU-145 prostate, 109%; with K-562 leukemia, 94.4%. In addition, the growth with MALME-3M melanoma was 98.5%; with MDA-MB-231 breast it was 86.6%; in the experiment with RXF 393 renal, 114%; with SF-268 CNS it was 102%; in the experiment with SF-295 CNS, 100%; with SF-539 CNS it was 104%. Also, the growth in the experiment on UACC-257 melanoma was 102%; in the experiment on M14 melanoma, 97.2%.

Values taken from PubChem BioAssay (NCI).
